Activity calls are given as the source filed them. How the calls were made is not given here.
Test: V-ATPase regulators in yeast, S. cerevisiae, pHLuorin, powder sets 2-3, dose response (AID 651730)
Conditions: S. cerevisiae vacuolar pH, pHluorin fluorescence; series mostly up to 100 µM

outcome, inactive:
COCc1cccc(C(=O)N2CCN(c3nc4ccc(F)cc4s3)CC2)c1
Cc1cncc(C(=O)Nc2ccccc2N2CCOCC2)n1
COCc1ccc(C(=O)Nc2ccccc2N2CCOCC2)o1
O=C(Nc1ccccc1N1CCOCC1)c1cc(C(F)(F)F)ccn1
NS(=O)(=O)c1ccc(C(=O)N2CCN(c3nc4ccc(F)cc4s3)CC2)o1
Nc1ncc(C(=O)Nc2ccccc2N2CCOCC2)o1
CN(C)S(=O)(=O)c1cccc(C(=O)Nc2ccccc2N2CCOCC2)c1
N#Cc1ccnc(C(=O)Nc2ccccc2N2CCOCC2)c1
O=C(c1ccc(Br)o1)N1CCN(c2nc3ccc(F)cc3s2)CC1
O=C(c1cccc(Cl)n1)N1CCN(c2nc3ccc(F)cc3s2)CC1
O=C(Nc1ccccc1N1CCOCC1)c1cccc(C(F)(F)F)c1
Nc1ncc(C(=O)N2CCN(c3nc4ccc(F)cc4s3)CC2)o1
O=C(c1ccc(-c2ccccc2)o1)N1CCN(c2nc3ccc(F)cc3s2)CC1
NS(=O)(=O)c1cccc(C(=O)N2CCN(c3nc4ccc(F)cc4s3)CC2)c1
Nc1cncc(C(=O)Nc2ccccc2N2CCOCC2)n1
CN(C)C(=O)c1cccc(C(=O)Nc2ccccc2N2CCOCC2)c1
NC(=O)c1cccc(C(=O)Nc2ccccc2N2CCOCC2)c1
CN(C)Cc1ccc(C(=O)Nc2ccccc2N2CCOCC2)o1
CS(=O)(=O)Cc1cccc(C(=O)N2CCN(c3nc4ccc(F)cc4s3)CC2)c1
CN(C)Cc1cccc(C(=O)N2CCN(c3nc4ccc(F)cc4s3)CC2)c1
O=C(Nc1ccccc1N1CCOCC1)c1cccc(C(F)(F)F)n1
NC(=O)c1ccc(C(=O)N2CCN(c3nc4ccc(F)cc4s3)CC2)o1
Cc1cncc(C(=O)N2CCN(c3nc4ccc(F)cc4s3)CC2)n1
O=C(c1cc(C(F)(F)F)ccn1)N1CCN(c2nc3ccc(F)cc3s2)CC1
CN(C)C(=O)c1cccc(C(=O)N2CCN(c3nc4ccc(F)cc4s3)CC2)c1
O=C(c1cncc(Cl)n1)N1CCN(c2nc3ccc(F)cc3s2)CC1
N#Cc1ccnc(C(=O)N2CCN(c3nc4ccc(F)cc4s3)CC2)c1
NS(=O)(=O)c1cccc(C(=O)Nc2ccccc2N2CCOCC2)c1
CN(C)Cc1cccc(C(=O)Nc2ccccc2N2CCOCC2)c1
O=C(Nc1ccccc1N1CCOCC1)c1cncc(Cl)n1
